This is a sample that favours compounds with a hit; in the whole collection about 9.4% have one here.
NPC1 promoter act = activates the NPC1 promoter. actives 2.4% (n = 320,000). Huh7 NPC1 promoter luciferase reporter, 24 h. Potency, µM (highest dose often 9.22 µM), usual class: activators. AID 485313; also: nearly all actives have a fitted effect of over 60% in size
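Huh7 reporter cells (NPC1 promoter driving luciferase) are dosed with compound for 24 h at 37 °C, 5% CO2; luciferase detection reagent is then added and luminescence measured after 10 min at ambient temperature.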
Rab9 prom act = activators of Rab9 promoter | Potency, µM (series often up to 9.22 µM), actives largely listed as activators | Huh7 Rab9 promoter-luciferase reporter, luminescence, 24 h | actives 2.8% (n = 320,000); also: nearly all actives have a fitted effect of over 60% in size
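Cell-based reporter: Huh7 stable for Rab9 promoter-driven luciferase, plated in reduced-serum medium with 10% FBS at 1500 cells/well, compound-treated 24 h at 37 °C, luminescence read after 10 min reagent.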
ELG1 genotoxic = inducers of genotoxicity in HEK293T ELG1-luciferase cells; HEK293T ELG1-luciferase reporter, luminescence, 16 h; Potency, µM (doses to about 46 µM), actives largely listed as activators; actives 1.3% (n = 330,000); AID 504466; also: nearly all actives have a fitted effect of over 60% in size
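After overnight (16 hr) compound treatment at 37 °C, ELG1-luciferase HEK293T cells were lysed with ONE-Glo; luminescence quantified 30 min later at room temperature.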
ELG1 DNA repair = inhibitors of ELG1-dependent DNA repair in HEK293T cells | HEK293T ELG1-luciferase reporter, luminescence, 16 h; DNA damage induced by 5-fluorouridine | Potency, µM (doses to about 46.1 µM), actives largely listed as inhibitors | actives 2.3% (n = 330,000); also: nearly all actives have a fitted effect of over 55% in size
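5-Fluorouridine DNA damage + compound/DMSO, 2,000 cells/well, 16 h, 37 °C/5% CO2. ONE-Glo, 30 min RT, luminescence. Readout = decrease in reporter signal.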
SMN2 splice up = SMN2 splice variant enhancement; AID 1458; actives 2.8% (n = 210,000); Potency, µM (series often up to 46.1 µM), most hits filed as activators; HEK293 SMN2-luciferase splicing reporter, luminescence, 30-36 h; also: nearly all actives have a fitted effect of over 55% in size
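qHTS luciferase splicing reporter: luminescence rises when SMN2 exon 7 is included in transfected HEK293 cells. Compound exposure lasted 30-36 h at 37C, with 4.5 mM final sodium butyrate as control, followed by a ONE-Glo read.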
FLuc counter = inhibits or activates purified firefly luciferase, miR-21 counter-screen. P08659. purified FLuc, Km substrates, luminescence inhibition. Potency, µM (titrated, usually from 57.5 µM), actives largely listed as inhibitors. actives 6.9% (n = 360,000). AID 588342; also: nearly all actives have a fitted effect of over 55% in size
Target sequence (P08659 whole entry, looked up): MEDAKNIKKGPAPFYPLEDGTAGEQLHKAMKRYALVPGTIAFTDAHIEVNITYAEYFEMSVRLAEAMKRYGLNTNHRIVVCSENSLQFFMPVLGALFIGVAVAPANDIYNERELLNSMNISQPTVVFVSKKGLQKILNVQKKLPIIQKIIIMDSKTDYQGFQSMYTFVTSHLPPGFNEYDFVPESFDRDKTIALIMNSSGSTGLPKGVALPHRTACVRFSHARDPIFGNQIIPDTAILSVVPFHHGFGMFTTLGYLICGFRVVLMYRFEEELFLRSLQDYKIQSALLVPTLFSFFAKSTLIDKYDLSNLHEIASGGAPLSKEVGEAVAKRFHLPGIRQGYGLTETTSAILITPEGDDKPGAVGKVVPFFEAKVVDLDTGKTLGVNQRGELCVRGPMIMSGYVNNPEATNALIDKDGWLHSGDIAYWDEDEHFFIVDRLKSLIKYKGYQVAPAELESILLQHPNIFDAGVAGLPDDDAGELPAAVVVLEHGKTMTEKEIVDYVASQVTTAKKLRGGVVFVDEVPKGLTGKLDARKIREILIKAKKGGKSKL
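Biochemical qHTS of compounds, final roughly 60 µM downward over six points, against 10 nM purified firefly luciferase using Km concentrations of substrates (10 uM D-luciferin, 10 uM ATP) in Tris acetate pH 7.5 buffer; luminescence output.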
A number is an active result; n = inactive; u = inconclusive; x = not tested or not shown; [ ] = another dose, or the depositor's remark. Calls follow the shape of the dose curve; as a rule, active = well fitted curve in the direction sought with a large enough effect; inconclusive = small, poorly fitted or top-dose-only effect, or another doubt; inactive = no such curve, though single readings can be large; an effect the other way counts as inactive or inconclusive.

SMILES | NPC1 promoter act | Rab9 prom act | ELG1 genotoxic | ELG1 DNA repair | SMN2 splice up | FLuc counter
O=C(NCc1nc2ccccc2[nH]1)C1=C[C@H](c2ccccc2)C[C@H](OCc2ccc(CO)cc2)O1 | n | n | n | 21µM | x | n
CCOC(=O)c1[nH]c(C)c(CCC(=O)NCc2ccc(C)cc2)c1C | x | x | x | x | x | n
CCOc1ccc(CNC(=O)c2ccc(-c3nc(CS(=O)(=O)c4ccccc4)c(C)o3)cc2)cc1 | x | x | x | x | x | n
N#Cc1ccc(OCc2ccc(C(=O)O)o2)cc1 | n | n | n | n | x | u
c1cc(Nc2ncnc3sccc23)cc(-c2nnc3n2CCCCC3)c1 | n | n | n | 23µM | n | u
Cc1csc(NC(=O)c2cc(C)nc3ccccc23)n1 | n | n | n | n | n | n
CC(=O)Nc1ccc2c(c1)C(=Nc1ccc(C(=O)O)cc1)c1ccccc1-2 | x | x | x | x | n[9.22 µM] | x
O=C1c2ccccc2C(=O)N1CCCCSc1nc2ccccc2c(=O)n1CCCN1CCOCC1 | n | n | n | 21µM | n | n
Cc1cc(O)c(CN2CCN(S(=O)(=O)c3cccs3)CC2)cc1C(C)C | n | n | n | 11µM | x | n
COc1ccc(C(=O)C2CCCN(C(=O)c3ccccc3C(C)=O)C2)cc1F (stereo not drawn) | n | n | n | n | x | u
COc1ccc(NC(=O)c2ccc(-c3ccc(OC)cc3)s2)cc1 | n | n | n | n | 10µM | n
COc1ccc([N+](=O)[O-])cc1NC(=O)C(C)N(C)Cc1cccc(OC)c1OC (stereo not drawn) | n | n | n | 9.2µM | n | n
CCCC(=O)N(C)c1nnc(-c2ccc(OC)cc2)s1 | n | 4µM | u | u | n | 7.6µM
O=C(/C=C/c1c(Cl)cccc1Cl)NCc1ccco1 | n | u | n | u | n | n
CC(=O)c1ccc(OCc2cc(C(=O)N3CCOCC3)no2)cc1 | u | u | u | u | x | 17µM
O=C(C1=C[C@@H](c2ccccc2)C[C@@H](OCCCCO)O1)N1CCN(Cc2ccc3c(c2)OCO3)CC1 | n | n | n | n | x | n
Cc1cc(C)cc(NC(=O)Cn2c(C(F)(F)F)nc3ccccc32)c1 | x | x | x | x | n | n
COCCNC(=O)CSc1nnc2[nH]c(=O)cc(C)n12 | x | x | x | x | x | n
Cc1ccc(N2CC(NC(=O)c3ccc(S(=O)(=O)N4CCCC4)cc3)CC2=O)cc1 (stereo not drawn) | x | x | x | x | x | n
Cc1ccc(Cn2cccc(NC(=O)NC3CCCCC3)c2=O)cc1 | n | n | n | n | n | 17µM
C#CCOc1nc2c(c(=O)n(C)c(=O)n2C)n1Cc1ccccc1 | n | n | n | 18.3µM | x | n
OC1CCCN(c2c3c(nc4cc(-c5cccc(F)c5)nn24)CCCC3)C1 (stereo not drawn) | u | u | u | u | 11µM | u
COc1ccc(/C=N/NC2=NCCCCC2)cc1 | n | u | u | u | n | u
CC1CCc2c(C(=O)NCc3cccnc3)csc2C1 (stereo not drawn) | n | n | n | u | n | n
COc1ccc(C(=O)COC(=O)c2ccccc2NS(=O)(=O)c2ccc(O)c([N+](=O)[O-])c2)cc1 | n | n | n | u | x | 10.7µM
SMILES | NPC1 promoter act | Rab9 prom act | ELG1 genotoxic | ELG1 DNA repair | SMN2 splice up | FLuc counter
CCn1cnc2c(=O)oc3ccc(S(=O)(=O)Nc4ccc(OC)cc4)cc3c21 | x | x | x | x | n | n
CCC1CCCCN1CC(=O)N1CCCc2c1c(=O)oc1ccc(OCc3ccccc3)cc21 (stereo not drawn) | x | x | x | x | n | n
COc1ccc(CCNC(=O)COc2ccc(N(C)S(=O)(=O)c3ccc(C)cc3)cc2)cc1OC | n | n | n | 21µM | x | n
CCc1ccccc1N(C)C(=O)c1nn(-c2ccc(OC)cc2)c(=O)c2c1c1ccccc1n2C | x | x | x | x | n | n
O=C(Nc1ccc(Cl)cc1)Nc1cnccn1 | n | n | n | n | x | u
CC1=NN(c2ccccc2)C(=O)/C1=C\c1cc(C)n(-c2cccnc2)c1C | n | n | n | n | x | 2.69µM
CCc1ccc(-n2nc3cc(C)c(NC(=O)c4cc(Cl)ccc4OC)cc3n2)cc1 | x | x | x | x | n | n
O=C(NCc1ccco1)c1cc2ccccc2c(=O)o1 | n | n | n | u | x | 15.1µM
O=C(N/N=C/c1c(Cl)cccc1Cl)c1cccc(F)c1 | n | n | n | u | n | n
O=C(CSc1nnc(SCc2ccc(Cl)cc2)s1)N/N=C/c1ccccc1C(=O)O | n | n | n | n | x | 10.7µM
Cc1sc2ncn(CC(=O)N(C)c3ccc(C(C)C)cc3)c(=O)c2c1S(=O)(=O)N1CCC(C)CC1 | x | x | x | x | n | n
Cc1ccc2nc(-c3ccc(NC(=O)COCC(=O)O)cc3)sc2c1 | u | u | u | u | x | 1.2µM

Bioassay records from PubChem BioAssay.
